Measured values taken from PubChem BioAssay (NCATS).
Results filed as inconclusive are left out. The source made the active and inactive calls. Calls come from the whole dose curve; as a rule, active = well fitted curve in the direction sought with a large enough effect; inconclusive = small, poorly fitted or top-dose-only effect, or another doubt; inactive = no such curve, though single readings can be large; an effect the other way counts as inactive or inconclusive.

Legend:
[1] = MultiTox-Fluor Cytotoxicity Assay - LYMP1-003 - Live Cells (AID 962);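 note: cells exposed to compound for 16 hours at 37 °C; cytotoxic hits lower the live-cell protease signal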
Procedure, shortened: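 Live-cell protease activity (GF-AFC substrate, 405/510 nm, 60 min at room temperature) after 16 h, 37 C compound exposure of human lymphoblastoid LYMP1-003 cells; concentration-response fitted to the Hill equation for AC50.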

[2] = Cell Viability - LYMP1-003 - Assay at 24 hr (AID 963)
Procedure, shortened: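 Concentration-response qHTS: ATP loss measured by CellTiter-Glo luminescence after 24 h compound exposure at 37 C. Cells were LYMP1-003 human lymphoblastoid, 2500 per well. AC50 derived via standard Hill equation modeling.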

[3] = Cell Viability - LYMP1-003 - Assay at 40 hr (AID 964); note: series mostly up to about 92 µM; nearly all actives have a fitted effect of over 60% in size
Procedure, shortened: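 Viability is taken as cellular ATP, read by CellTiter-Glo luminescence after 40 h of compound exposure at 37 C. Cells: human lymphoblastoid line LYMP1-003 at 2500/well; AC50 values derived by Hill-equation fitting of concentration-response data.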

[4] = Cell Viability - LYMP2-004 (AID 966); note: nearly all actives have a fitted effect of over 65% in size
Procedure, shortened: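 AC50 values come from Hill modelling of concentration-dependent loss of intracellular ATP, measured by CellTiter-Glo luminescence. Human LYMP2-004 lymphoblastoid cells (2500/well) were exposed to compound for 24 h at 37 C.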

[5] = Cell Viability - LYMP2-005 (AID 967); note: series mostly up to about 92 µM
Procedure, shortened: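 Human lymphoblastoid LYMP2-005 cells, 2,500 per well in complete medium, rested 5 h at 37C then compound-treated 24 h at 37C. Intracellular ATP read by CellTiter-Glo luminescence after 30 min at room temperature; AC50 from Hill-equation fits of concentration-response data.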

[6] = Cell Viability - LYMP2-009 (AID 968); note: series mostly up to about 92 µM; nearly all actives have a fitted effect of over 55% in size
[7] = Cell Viability - LYMP2-011 (AID 969); note: nearly all actives have a fitted effect of over 60% in size
Procedure, shortened: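 Cytotoxicity qHTS with ATP content as read-out: lymphoblastoid cells (2500/well) exposed to compound for 24 h at 37 C, then luciferase luminescence measured. Concentration-response data fitted with the standard Hill equation to give AC50.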

[8] = Cell Viability - LYMP2-013 (AID 970); note: series mostly up to about 92 µM; nearly all actives have a fitted effect of over 55% in size
Procedure, shortened: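 qHTS cytotoxicity: ATP-dependent luminescence (CellTiter-Glo, 30 min room temperature) read after 24 h compound exposure at 37 C of 2500 LYMP2-013 lymphoblastoid cells per well. Concentration-response fitted with Hill equation to give AC50.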

[9] = Cell Viability - LYMP2-015 (AID 971); note: nearly all actives have a fitted effect of over 55% in size
Procedure, shortened: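 Cytotoxicity readout: decrease in intracellular ATP (CellTiter-Glo luminescence) in 2500 LYMP2-015 lymphoblastoid cells/well after 24 h compound exposure at 37 C. Concentration-response data fitted with the standard Hill equation to give AC50.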

[10] = Cell Viability - LYMP2-017 (AID 972); note: series mostly up to about 92 µM; nearly all actives have a fitted effect of over 55% in size
Procedure, shortened: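 CellTiter-Glo luminescence (cellular ATP, 30 min RT) measured cytotoxicity after 24 hr compound treatment at 37 C. Cells were a human lymphoblastoid line, LYMP2-017, plated at 2500/well and incubated 5 hr first; concentration-response fitted with Hill equation for AC50.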

[11] = Cell Viability - LYMP2-019 (AID 973); note: nearly all actives have a fitted effect of over 55% in size
Procedure, shortened: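 AC50 values come from Hill-equation fits of luminescent intracellular ATP (CellTiter-Glo, 30 min, room temperature) following 24 h compound exposure at 37 C. Cells: LYMP2-019 lymphoblastoid line, 2500 per well, in complete culture medium.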

[12] = Cell Viability - LYMP2-021 (AID 974); note: nearly all actives have a fitted effect of over 55% in size
Procedure, shortened: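 AC50 values come from Hill-equation fits to CellTiter-Glo luminescence (ATP content), read after 24 hour compound exposure at 37 C of 2500 LYMP2-021 lymphoblastoid cells/well; tetraoctylammonium bromide as positive control.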

[13] = Cell Viability - LYMP2-023 (AID 975)
Procedure, shortened: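 Intracellular ATP, read by CellTiter-Glo luminescence, reports viability after 24 hr compound exposure at 37 C. 2500 lymphoblastoid cells/well (LYMP2-023) seeded 5 hr beforehand; Hill fits give AC50; positive control tetraoctylammonium bromide.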

[14] = Cell Viability - LYMP2-025 (AID 976); note: series mostly up to about 92 µM
Procedure, shortened: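 Cytotoxicity read as loss of intracellular ATP (luciferase luminescence) after 24 h compound treatment at 37 C. Uses LYMP2-025 lymphoblastoid cells in 1536-well format; Hill-equation modelling gives AC50; tetraoctylammonium bromide as positive control.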

[15] = Cell Viability - LYMP2-002 (AID 977); note: series mostly up to about 92 µM
Procedure, shortened: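 Human lymphoblastoid cells, 2500/well, complete medium; 5 h 37 C settle; compound 24 h 37 C; CellTiter-Glo, 30 min RT; luminescence. Decrease in ATP = cytotoxicity; AC50 via Hill equation.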

[16] = Cell Viability - LYMP2-006 (AID 978); note: series mostly up to about 92 µM; nearly all actives have a fitted effect of over 60% in size
Procedure, shortened: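 Human lymphoblastoid cells (LYMP2-006), 2500/well in complete medium, were treated with compound for 24 hr at 37 C. Cellular ATP was read by CellTiter-Glo luminescence after 30 min, and AC50 values came from Hill-equation fits of concentration-response data.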

[17] = Cell Viability - LYMP2-007 (AID 979);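 note: cells exposed to compound for 24 h before reading; nearly all actives have a fitted effect of over 60% in size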
Procedure, shortened: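 AC50 values come from Hill-equation fits of luminescent intracellular ATP (CellTiter-Glo, 30 min, room temperature) following 24 h compound exposure at 37 C. Cells: LYMP2-007 lymphoblastoid line, 2500 per well, in complete culture medium.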

[18] = Cell Viability - LYMP2-008 (AID 980); note: nearly all actives have a fitted effect of over 60% in size
Procedure, shortened: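 Cytotoxicity determined from ATP-dependent luciferase luminescence (CellTiter-Glo) following 24 h compound exposure of human lymphoblastoid LYMP2-008 cells at 37 C. Concentration-response data fitted to the Hill equation to give AC50.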

[19] = Cell Viability - LYMP2-010 (AID 981); note: nearly all actives have a fitted effect of over 55% in size
Procedure, shortened: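 CellTiter-Glo ATP luminescence measured cytotoxicity after 24 h compound exposure at 37 C. LYMP2-010 cells were seeded at 2500/well, with tetraoctylammonium bromide as control; concentration-response curves gave AC50 values by the Hill equation.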

[20] = Cell Viability - LYMP2-012 (AID 982)
From the text: NIH Chemical Genomics Center [NCGC]
NIH Molecular Libraries Screening Centers Network [MLSCN]
National Institutes of Environmental Health Sciences [NIEHS]
National Toxicology Program [NTP]
We have developed a 1536-well cell-based assay for quantitative high throughput screening (qHTS) against a number of cell lines to determine in vitro cytotoxicity of small molecules. This particular assay uses a human lymphoblastoid cell line (LYMP2-012) purchased from Coriell Institute for Medical Research.
NCGC Assay Protocol Summary:
The CellTiter-Glo luminescent cell viability assay (Promega) is a homogeneous method to measure the number of viable cells in culture. The end point readout of this assay is based on quantitation of intracellular ATP, an indicator of metabolic activity, using the luciferase reaction. Luciferase catalyzes the oxidation of beetle Luciferin to oxyluciferin and light in the presence of ATP. The luminescent signal is proportional to amount of ATP present.
Using the CellTiter-Glo luminescent cell viability assay, the amount of cellular ATP was measured in the lymphoblastoid cell line with complete culture medium following compound treatment for 24 hours. The assay was performed in opaque white Kalypsys 1536-well plates. In the screen, tetraoctylammonium bromide was used as positive control. Library compounds were measured for their ability to cause acute toxicity in the cell line, as reflected by a decrease in intracellular ATP levels, in a concentration-dependent manner. […] AC50 values were determined from concentration-response data modeled with the standard Hill equation.
qHTS protocol for CellTiter Glo lymphoblastoid cellular assay
[Step] [Parameter] [Value] [Description]
1. Reagent; 5 uL; 2500 lymphoblastoid cells/well
2. Time; 5 hr; 37 C incubation
4. Controls; 23 nL; Tetraoctylammonium bromide 6.4pM to 92 uM
5. Time; 24 hr; 37 C incubation
6. Reagent; 5 uL; CellTiter Glo reagent
7. Time; 30 min; Room Temperature
8. Detection; Luminescence; Viewlux plate reader
Keywords: cell viability, cytotoxicity, lymphoblastoid cell line, luminescence, NTPHTS, NTPHTS_NCGC, NIEHS, DSSTox, MLSMR, MLSCN, NIH Roadmap, qHTS, NCGC

Measured: outcome

C=CC(C)(O)CCC=C(C)C (stereo not given)
inactive: [1] | [2] | [3] | [4] | [5] | [6] | [7] | [8] | [9] | [10] | [11] | [12] | [13] | [14] | [15] | [16] | [17] | [18] | [19] | [20]

COS(C)(=O)=O
inactive: [1] | [2] | [3] | [4] | [5] | [6] | [7] | [8] | [9] | [10] | [11] | [12] | [13] | [14] | [15] | [16] | [17] | [18] | [19] | [20]

C=C(C)[C@H]1CC=C(C)C(=O)C1
inactive: [1] | [2] | [3] | [4] | [5] | [6] | [7] | [8] | [9] | [10] | [11] | [12] | [13] | [14] | [15] | [16] | [17] | [18] | [19] | [20]
